Measured values as given in PubChem BioAssay (Tox21).
Records with an inconclusive call do not appear. Entries that show only a call come without a potency. A number with no mark means an inactive call. The source made the active and inactive calls. Calls come from the whole dose curve.

These compounds were tested against Beta-2 adrenergic receptor (Homo sapiens) (UniProt P07550) (assay: Adrenergic beta2 receptor (ADRB2) small molecule agonists, cell-based qHTS assay (AID 1963593)). Details: CHO-ADRB2 cells, cAMP HTRF, 30 min; series mostly up to 42.5 µM.
Sequence of Beta-2 adrenergic receptor (Homo sapiens) (P07550 whole entry, looked up): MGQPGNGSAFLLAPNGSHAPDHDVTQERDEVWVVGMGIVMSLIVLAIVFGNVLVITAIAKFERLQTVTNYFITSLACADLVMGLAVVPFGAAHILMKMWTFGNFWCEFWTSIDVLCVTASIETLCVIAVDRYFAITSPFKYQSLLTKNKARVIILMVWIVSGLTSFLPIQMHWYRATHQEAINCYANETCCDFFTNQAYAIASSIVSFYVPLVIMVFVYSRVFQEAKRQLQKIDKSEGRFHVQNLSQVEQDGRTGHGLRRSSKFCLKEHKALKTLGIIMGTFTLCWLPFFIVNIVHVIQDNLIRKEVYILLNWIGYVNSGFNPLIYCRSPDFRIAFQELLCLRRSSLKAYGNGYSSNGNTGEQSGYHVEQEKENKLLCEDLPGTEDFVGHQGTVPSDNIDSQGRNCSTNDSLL
From the text: National Center for Advancing Translational Sciences [NCATS]
Division of Preclinical Innovation [DPI]
U.S. Environmental Protection Agency [EPA]
National Institutes of Environmental Health Sciences [NIEHS]
National Toxicology Program [NTP]
U.S. Food and Drug Administration [FDA]
Beta adrenergic receptors (Beta-ARs) belong to the G-protein coupled receptor (GPCR) superfamily, includes three subtypes - beta1, beta2, and beta3. Beta1-AR is the predominant receptor subtype expressed in the heart, and beta2-AR is expressed in the kidney, lung, blood vessel and in the heart, and beta3 is found in the adipocytes. Beta1 and 2 ARs couple to Gs protein and elevate cyclic adenosine mono phosphate (cAMP), which activates protein kinase A and leads to the downstream signaling responsible for the physiological actions. Beta-AR agonists or antagonists are the most prescribed therapeutic agents for heart failure and asthma, and these were one of the first target receptors for the rational drug design. Tox21 10K compound library was screened using the cAMP-Gs dynamic assay (Cisbio Bioassays, Shelton, CT) to identify agonists/antagonists of the Gs-coupled human adrenergic, beta2 receptor (ADRB2) in the CHO-ADRB2 cell line (Codex BioSolutions, Inc. Gaithersburg, MD), which stably over-expresses ADRB2. The principle of cAMP-Gs dynamic assay is based on HTRF technology, which facilitates the fluorescence resonance energy transfer (FRET) between donor Europium cryptate and acceptor d2-labeled cAMP. The cAMP generated within cells competes with the red acceptor, d2-labled cAMP, for binding to the monoclonal anti-cAMP-cryptate (Europium donor). An increase in intracellular cAMP leads to the disruption of FRET signal, and the signal is inversely proportional to the cAMP concentration. Isoproterenol HCl (Sigma-Aldrich, St. Louis, MO) was used as a positive control in the screening.
Tox21 Assay Protocol Summary:
CHO-ADRB2 cells were dispensed at 1,000/well in 4uL assay medium into white/solid 1536-well plates (Greiner Bio-One North America Inc., Monroe, NC) using a Multidrop Combi dispenser (ThermoFisher Scientific, Waltham, MA). The assay plates were incubated at 37C and 5% CO2 for an overnight (18-20hr). Then positive control and test compounds dissolved in DMSO were transferred to the assay plates at 23nL using a Pintool station (Wako, San Diego, CA). Following the compound and positive control transfer, 1uL stimulation mix containing 100uM IBMX and 25uM Ro-20-1724 was added to each well of the assay plates using BioRAPTR Flying Reagent Dispenser (FRD, Beckman Coulter, Brea, CA). The assay plates were incubated at room temperature for 0.5hr. Then 2.5ul each d2-labled cAMP and anti-cAMP-cryptate solutions were added separately to each well of the assay plates using an FRD and the assay plates were incubated at room temperature for 1hr.

| Structure (SMILES) | Potency | activation |
| --- | --- | --- |
| O=C(OCCN1CCOCC1)c1cccnc1Nc1cccc(C(F)(F)F)c1 | inactive | – |
| CCCCCCCCCCCCCc1ccccc1 | inactive | – |
| Cc1occc1C(=O)Nc1ccc(C(=O)N2CCC(F)(F)/C(=C\C(=O)N3CCC(N4CCCCC4)CC3)c3ccccc32)cc1 | inactive | – |
| CCN(CCO)CCCC(C)Nc1ccnc2cc(Cl)ccc12 (stereo not given) | – | 0.519% [at 8.39 µM] |
| CCOC(=O)NNc1ccc(N(CC)CC(C)O)nn1 (stereo not given) | inactive | – |
| Cc1ccc(OC(=O)c2ccccc2O)cc1 | inactive | – |
| CN(C)c1ccc(C(c2ccccc2)c2ccc(N(C)C)cc2)cc1 | inactive | – |
| Cc1cc(CC(=O)O)c(C)n1-c1ccc(Cl)cc1 | inactive | – |
| CC[C@H]1OC(=O)[C@H](C)[C@@H](O[C@H]2C[C@@](C)(OC)[C@@H](O)[C@H](C)O2)[C@H](C)[C@@H](O[C@@H]2O[C@H](C)C[C@H](N(C)C)[C@H]2O)[C@](C)(OC)C[C@@H](C)C(=O)[C@H](C)[C@@H](O)[C@]1(C)O | inactive | – |
| CC(C)C(=O)OC/C=C/c1ccccc1 | inactive | – |
| O=C1c2ccccc2S(=O)(=O)N1CCCCN1CCN(c2ncccn2)CC1 | inactive | – |
| Cn1c(=O)cc(Oc2ccc(F)cc2F)c2cnc(NCC(C)(C)O)nc21 | inactive | – |
| C[N+]1(CC2COC(c3ccccc3)(C3CCCCC3)O2)CCCCC1 (stereo not given) | inactive | – |
| CO[C@H]1O[C@H](CO)[C@@H](O)[C@H](O)[C@H]1O | inactive | – |
| CC(C(=O)O)c1cccc(Oc2ccccc2)c1 (stereo not given) | inactive | – |
| CCCCc1ccc2c(n1)[C@@H](c1ccc(OC)cc1C[C@H](C)C(=O)O)[C@H](C(=O)O)[C@H]2c1ccc2c(c1)OCO2 | inactive | – |
| NC(=O)C1(N2CCCCC2)CCN(CCCC(=O)c2ccc(F)cc2)CC1 | inactive | – |
| CC1=NS(=O)(=O)c2cc(Cl)ccc2N1 | inactive | – |
| CC(=O)OC1CCCCC1C(C)(C)C (stereo not given) | inactive | – |
| O=C(Nc1ccccc1)c1cc([N+](=O)[O-])ccc1Cl | inactive | – |

| Structure (SMILES) | Potency | activation |
| --- | --- | --- |
| OCCCCC(O)CO (stereo not given) | inactive | – |
| CCOC(=O)CC1(C)OCC(C)O1 (stereo not given) | inactive | – |
| OCCSc1ccccc1 | inactive | – |
| CCN1CCCC1CN (stereo not given) | inactive | – |
| CCCCOCCOC(=O)CCCCCCCCC(=O)OCCOCCCC | inactive | – |
| Cc1cccc(N(C)C(=S)Oc2ccc3c(c2)CCC3)c1 | inactive | – |
| CCCCC(=O)OCC(=O)[C@H]1[C@H](C)C[C@H]2[C@@H]3C[C@H](F)C4=CC(=O)C=C[C@]4(C)[C@@]3(F)[C@@H](O)C[C@@]21C | inactive | – |
| C[N+]1(C)CCC(=C(c2ccccc2)c2ccccc2)CC1 | inactive | – |
| OC[C@H]1O[C@@H](O[C@@H]2[C@@H](CO)O[C@](O)(CO)[C@H]2O)[C@H](O)[C@@H](O)[C@H]1O | inactive | – |
| Nc1ccc(S(=O)(=O)NCc2ccccc2)cc1 | inactive | – |
| OC1CCC(C2CCCCC2)CC1 (stereo not given) | inactive | – |
| Nc1c(Cl)cc(Cl)cc1Cl | inactive | – |
| CCOC(=O)Cn1cccc1-c1nc(-c2ccc(OC)cc2)c(-c2ccc(OC)cc2)s1 | inactive | – |
| CC(C)(C)C(=O)OCOC(=O)[C@@H]1N2C(=O)[C@@H](NC(=O)[C@H](N)c3ccccc3)[C@H]2SC1(C)C | inactive | – |
| C[C@H](CN1CCCC1)C(=O)c1ccc(C(F)(F)F)cc1 | inactive | – |
| C=C(C)CCCC | inactive | – |
| COc1ccc(CN2CCN(C(c3ccc(F)cc3)c3ccc(F)cc3)CC2)c(OC)c1OC | inactive | – |
| CCCSS/C(CCO)=C(\C)N(C=O)Cc1cnc(C)nc1N | inactive | – |
| CCCCCCCCN1CCCC1=O | inactive | – |
| CC1OC(=O)C(C)OC1=O (stereo not given) | inactive | – |
